Data from PubChem BioAssay (NCATS).
Several values for one entry are separate records, joined by “and”; a condition that tells them apart may be missing. Identical values can stand only once. Inconclusive results are not listed. Entries that show only a call come without a potency. Unmarked numbers belong to inactive results. Activity calls are given as the source filed them. Calls come from the whole dose curve; as a rule, active = well fitted curve in the direction sought with a large enough effect; inconclusive = small, poorly fitted or top-dose-only effect, or another doubt; inactive = no such curve, though single readings can be large; an effect the other way counts as inactive or inconclusive.

Experiments:
[1] = qHTS of pediatric cancer cell lines to identify multiple opportunities for drug repurposing: Primary screen for NB-EBc1 cells (AID 1347095)
Method in brief: (§1)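 Plated cells (500-1,000 per well, growth media) were allowed to settle for 5 hours, treated with compound dilutions for 48 hours, then lysed with CellTiter-Glo for 15 min at room temperature before luminescence reading.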

[2] = qHTS of pediatric cancer cell lines to identify multiple opportunities for drug repurposing: Primary screen for U-2 OS cells (AID 1347096); note: nearly all actives have a fitted effect of over 50% in size
Method in brief: (§2)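 Cells (500-1,000/well) rested 5 h, then received compounds for 48 h; metabolically active cells were measured by CellTiter-Glo luminescence. Final concentrations spanned up to 46 µM (MIPE, 11-point) or 0.59 nM-46 µM (NPC, 8-point) in primary screens, 11-point in follow-ups.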

[3] = qHTS of pediatric cancer cell lines to identify multiple opportunities for drug repurposing: Primary screen for Saos-2 cells (AID 1347097); note: nearly all actives have a fitted effect of over 40% in size
Method in brief: as §1

[4] = qHTS of pediatric cancer cell lines to identify multiple opportunities for drug repurposing: Primary screen for SK-N-SH cells (AID 1347098); note: nearly all actives have a fitted effect of over 65% in size
Method in brief: as §2

[5] = qHTS of pediatric cancer cell lines to identify multiple opportunities for drug repurposing: Primary screen for NB1643 cells (AID 1347099); note: nearly all actives have a fitted effect of over 50% in size
Method in brief: as §1

[6] = qHTS of pediatric cancer cell lines to identify multiple opportunities for drug repurposing: Primary screen for LAN-5 cells (AID 1347100)
Method in brief: as §2

[7] = qHTS of pediatric cancer cell lines to identify multiple opportunities for drug repurposing: Primary screen for BT-12 cells (AID 1347101); note: nearly all actives have a fitted effect of over 25% in size
Method in brief: as §2

[8] = qHTS of pediatric cancer cell lines to identify multiple opportunities for drug repurposing: Primary screen for Rh18 cells (AID 1347102); note: nearly all actives have a fitted effect of over 65% in size
Method in brief: as §2

[9] = qHTS of pediatric cancer cell lines to identify multiple opportunities for drug repurposing: Primary screen for RD cells (AID 1347104); note: nearly all actives have a fitted effect of over 55% in size
Method in brief: as §1

[10] = qHTS of pediatric cancer cell lines to identify multiple opportunities for drug repurposing: Primary screen for OHS-50 cells (AID 1347103); note: nearly all actives have a fitted effect of over 40% in size
Method in brief: as §2
Potency is the fitted concentration of half-maximal effect.

SMILES	Potency [1]	Potency [2]	Potency [3]	Potency [4]	Potency [5]	Potency [6]	Potency [7]	Potency [8]	Potency [9]	Potency [10]
CC1Cc2ccccc2N1NC(=O)c1ccc(Cl)c(S(N)(=O)=O)c1 (stereo unspecified)	inactive	inactive	inactive	inactive	inactive	inactive	inactive	inactive	inactive	
O=C(O)c1cccnc1Nc1cccc(C(F)(F)F)c1	inactive	inactive	inactive	inactive	inactive	inactive	inactive	inactive	inactive	
O=C(O)c1cc(=O)c2c(OCC(O)COc3cccc4oc(C(=O)O)cc(=O)c34)cccc2o1	inactive	inactive	inactive	inactive	inactive	inactive	inactive	inactive	inactive	inactive
CC(C)[C@H](N)C(=O)OCCOCn1cnc2c(=O)[nH]c(N)nc21	inactive	inactive	inactive	inactive	inactive	inactive	inactive	inactive	inactive	inactive
Nc1cccc2c1CN(C1CCC(=O)NC1=O)C2=O (stereo unspecified)	inactive	inactive	inactive	inactive	inactive	inactive	inactive	inactive	inactive	
CC1=C(C(=O)O)N2C(=O)[C@@H](NC(=O)[C@H](N)C3=CCC=CC3)[C@H]2SC1	inactive	inactive	inactive	inactive	inactive	inactive	inactive	inactive	inactive	inactive
O=C(NOCC1CC1)c1ccc(F)c(F)c1Nc1ccc(I)cc1Cl	15 µM (active) and 8.33 µM (active)	18.7 µM (active)	10.6 µM (active) and 16.6 µM (active)	19.4 µM (active)	16.6 µM (active)	16.8 µM (active) and 16.6 µM (active)	27.6 µM (active) and 24.3 µM (active)		9.44 µM (active) and 5.26 µM (active)	19.3 µM (active)
CCN(CC)C(=S)SSC(=S)N(CC)CC	11.8 nM (active) and 31.3 µM (active)	0.0743 µM (active)	13.2 nM (active) and 62.4 nM (active) and 211 nM (active)	0.114 µM (active)	83.3 nM (active) and 124 nM (active) and 668 nM (active)	23.5 nM (active) and 39.4 nM (active)	15.3 nM (active) and 72.7 nM (active) and 174 nM (active)	33.2 nM (active) and 70 nM (active) and 376 nM (active)	11.8 nM (active) and 35.1 nM (active) and 150 nM (active)	0.0432 µM (active)
COc1cc2nc(N3CCN(C(=O)C4CCCO4)CC3)nc(N)c2cc1OC (stereo unspecified)	inactive	inactive	inactive	inactive	inactive	inactive	inactive	inactive	inactive	
COc1cc(OC)c(C(=O)CCCN2CCCC2)c(OC)c1	inactive	inactive	inactive	inactive	inactive	inactive	inactive	inactive	inactive	inactive
COCCCOc1ccnc(CS(=O)c2nc3ccccc3[nH]2)c1C (stereo unspecified)	inactive	inactive	inactive	inactive	inactive	inactive	inactive	inactive	inactive	inactive
NNc1nncc2ccccc12	inactive	inactive	inactive	inactive	inactive	inactive	inactive	inactive	inactive	
N[C@@H](Cc1cc(I)c(Oc2cc(I)c(O)c(I)c2)c(I)c1)C(=O)O	inactive	inactive	inactive	inactive	inactive	inactive	inactive	inactive	inactive	inactive
CCC[C@@H]1C[C@@H](C(=O)N[C@@H]([C@H]2O[C@H](SC)[C@H](O)[C@@H](O)[C@H]2O)[C@@H](C)O)N(C)C1	inactive	inactive	inactive	inactive	inactive	inactive	inactive	inactive	inactive	inactive
NC(=NCc1ccccc1)NC(=O)c1nc(Cl)c(N)nc1N	inactive	inactive	inactive	inactive	9.35 µM (active)	inactive	inactive	inactive	26.4 µM (active)	
CCC1=C(C)CN(C(=O)NCCc2ccc(S(=O)(=O)NC(=O)NC3CCC(C)CC3)cc2)C1=O (stereo unspecified)	inactive	inactive	inactive	inactive	inactive	inactive	inactive	inactive	inactive	inactive
Nc1cc(C(Cl)=C(Cl)Cl)c(S(N)(=O)=O)cc1S(N)(=O)=O	inactive	inactive	inactive	inactive	inactive	inactive	inactive	inactive	inactive	inactive
Cc1cc(C2CCCCC2)n(O)c(=O)c1	7.43 µM (active)	inactive	21.1 µM (active)	1.09 µM (active)	11.9 µM (active) and 20.9 µM (active)	7.43 µM (active)	6.92 µM (active) and 17.2 µM (active)		7.5 µM (active) and 18.7 µM (active)	3.09 µM (active) and 4.32 µM (active)
CC(=O)Nc1ccc(O)cc1	inactive	inactive	inactive	inactive	inactive	inactive	inactive	inactive	inactive	inactive
NC(=O)Cc1cccc(C(=O)c2ccccc2)c1N	inactive	inactive	inactive		inactive	inactive	inactive	inactive	inactive	inactive
